Values joined by “and” are separate entries in the source; they are usually repeats but may differ in a detail not shown here. Equal values may be shown once.
Each molecule was assayed on H9c2 (assay: cardiomyocyte survival under oxidative or metabolic stress – cell-based, panel, H9c2 and HL-1, ATP luminescence, set 2, SAR follow-up (AID 651871;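 further: cells exposed to stressor for 2 h before ATP readout; reference of the scale not given here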)). Settings: H9c2/HL-1 cardiomyocytes, 2-deoxyglucose stress, with 2-deoxyglucose; run 6, at 79 µM (top of the series).
`CCOC(=O)c1cccc(NC(=O)CNC(=O)c2cc(-c3cc(OC)c(OC)c(OC)c3)nc3ccccc23)c1` was tested, and the activity (protection/inhibition) was 73.8%. With `COc1ccc2c(c1OC)C(=O)N1c3ccccc3C(=O)N(Cc3cccc(Cl)c3Cl)C21` (stereo not drawn) the activity (protection/inhibition) was 104% and 66.4% and -6.1%. Molecule `COc1ccc2nc(-c3cc(OC)c(OC)c(OC)c3)cc(C(=O)NCC(=O)Nc3ccc(C(C)=O)cc3)c2c1` has an activity (protection/inhibition) of 91.5%.
